The panel holds about 83,000 compounds, 20% with a hit somewhere; the sample as a whole holds those more often.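 Activity criterion: percent growth below 10, measured after cells in 96-well plates were exposed to a single compound concentration for 48 hours.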 Values without a mark were called inactive. Active and inactive are the calls of the source.
What was measured:
Experiment in all cases: NCI-60 one-dose screen, 48 h (100 = growth as untreated, 0 = no growth, -100 = all killed)
Conditions in all cases: 10 µM unless noted
HCT-15 colon = tested on: HCT-15 colon
HT29 colon = tested on: HT29 colon
SNB-75 CNS = tested on: SNB-75 CNS
SNB-19 CNS = tested on: SNB-19 CNS
U251 CNS = tested on: U251 CNS
SK-MEL-5 melanoma = tested on: SK-MEL-5 melanoma
UACC-62 melanoma = tested on: UACC-62 melanoma
LOX IMVI melanoma = tested on: LOX IMVI melanoma
SK-MEL-28 melanoma = tested on: SK-MEL-28 melanoma
SK-MEL-2 melanoma = tested on: SK-MEL-2 melanoma
EKVX NSCLC = tested on: EKVX NSCLC
SN12C renal = tested on: SN12C renal
UO-31 renal = tested on: UO-31 renal
TK-10 renal = tested on: TK-10 renal
ACHN renal = tested on: ACHN renal
CAKI-1 renal = tested on: CAKI-1 renal
A498 renal = tested on: A498 renal
CCRF-CEM leukemia = tested on: CCRF-CEM leukemia
MOLT-4 leukemia = tested on: MOLT-4 leukemia
PC-3 prostate = tested on: PC-3 prostate

Question: With `COC(=O)[C@]1(C)CCC[C@]2(C)[C@H]3C[C@@H]4[C@H]5[C@@H]6CC/C(=N\OCC/C(N)=N/O)[C@H]5[C@@]3(CC[C@H]21)CC4(C(C)C)O6` as the compound, how does the growth (HCT-15 colon) read?
Answer: 36.6%

Question: And the growth (HT29 colon)?
Answer: 74.2%

Question: What about the growth (SNB-75 CNS) of the same compound?
Answer: 66.9%

Question: What about the growth (SNB-19 CNS) of the same compound?
Answer: 89.4%

Question: And the growth (U251 CNS)?
Answer: 68.4%

Question: What about the growth (SK-MEL-5 melanoma) of the same compound?
Answer: 73.2%

Question: What about the growth (UACC-62 melanoma) of the same compound?
Answer: 58.5%

Question: What about the growth (LOX IMVI melanoma) of the same compound?
Answer: 69%

Question: What about the growth (SK-MEL-28 melanoma) of the same compound?
Answer: 88.9%

Question: And the growth (SK-MEL-2 melanoma)?
Answer: 85.8%

Question: What about the growth (EKVX NSCLC) of the same compound?
Answer: 62.5%

Question: And the growth (SN12C renal)?
Answer: 63.4%

Question: What about the growth (UO-31 renal) of the same compound?
Answer: 50.1%

Question: What about the growth (TK-10 renal) of the same compound?
Answer: 84.9%

Question: What about the growth (ACHN renal) of the same compound?
Answer: 68.4%

Question: What about the growth (CAKI-1 renal) of the same compound?
Answer: 65.1%

Question: What about the growth (A498 renal) of the same compound?
Answer: 82.4%

Question: What about the growth (CCRF-CEM leukemia) of the same compound?
Answer: 18.9%

Question: What about the growth (MOLT-4 leukemia) of the same compound?
Answer: 28%

Question: With `N#Cc1c(-c2ccc(Cl)cc2)nc(NN=Cc2ccc[nH]2)nc1N1CCOCC1` as the compound, how does the growth (HCT-15 colon) read?
Answer: 78.9%

Question: What about the growth (HT29 colon) of the same compound?
Answer: 66.2%

Question: And the growth (SNB-75 CNS)?
Answer: -13.5% (active)

Question: And the growth (SNB-19 CNS)?
Answer: 74.2%

Question: And the growth (U251 CNS)?
Answer: 56.4%

Question: What about the growth (SK-MEL-5 melanoma) of the same compound?
Answer: 85.2%

Question: What about the growth (UACC-62 melanoma) of the same compound?
Answer: 88%

Question: And the growth (LOX IMVI melanoma)?
Answer: 87.8%

Question: And the growth (SK-MEL-28 melanoma)?
Answer: 90.8%

Question: And the growth (SK-MEL-2 melanoma)?
Answer: 98.8%

Question: What about the growth (EKVX NSCLC) of the same compound?
Answer: 66%

Question: What about the growth (SN12C renal) of the same compound?
Answer: 40.1%

Question: And the growth (UO-31 renal)?
Answer: 14.8%

Question: What about the growth (TK-10 renal) of the same compound?
Answer: 63.3%

Question: And the growth (ACHN renal)?
Answer: 82.5%

Question: And the growth (CAKI-1 renal)?
Answer: 63.2%

Question: What about the growth (A498 renal) of the same compound?
Answer: 31.7%

Question: And the growth (CCRF-CEM leukemia)?
Answer: 20.8%

Question: Which results are given for `Oc1ccc(-c2nc3ccc4[nH]ncc4c3c3c2CCCC3)c(F)c1`?
Answer: growth (HCT-15 colon): 15.8%; growth (HT29 colon): 42.5%; growth (SNB-75 CNS): 17%; growth (SNB-19 CNS): 60.5%; growth (U251 CNS): 38.3%; growth (PC-3 prostate): 33.8%; growth (SK-MEL-5 melanoma): 3.31% (active); growth (UACC-62 melanoma): 11.7%; growth (LOX IMVI melanoma): 27.8%; growth (SK-MEL-28 melanoma): 17.5%; growth (SK-MEL-2 melanoma): -13.3% (active); growth (EKVX NSCLC): 38.3%; growth (SN12C renal): 44.8%; growth (UO-31 renal): 17.5%; growth (TK-10 renal): 29.2%; growth (CAKI-1 renal): 13%; growth (A498 renal): 30.1%; growth (CCRF-CEM leukemia): 12%; growth (MOLT-4 leukemia): 2.01% (active)

Question: `O=c1cc(C(F)(F)F)c2cc(-c3cc4ccccc4c(=O)o3)c(O)cc2o1` was tested. Which growth (HCT-15 colon) did it give?
Answer: 90.3%

Question: And the growth (HT29 colon)?
Answer: 106%

Question: And the growth (SNB-75 CNS)?
Answer: 76.1%

Question: What about the growth (SNB-19 CNS) of the same compound?
Answer: 67.7%

Question: And the growth (U251 CNS)?
Answer: 65.7%

Question: What about the growth (SK-MEL-5 melanoma) of the same compound?
Answer: 24.9%

Question: And the growth (UACC-62 melanoma)?
Answer: 21.9%

Question: And the growth (LOX IMVI melanoma)?
Answer: 72.8%

Question: What about the growth (SK-MEL-28 melanoma) of the same compound?
Answer: 69.6%

Question: And the growth (SK-MEL-2 melanoma)?
Answer: 46.1%

Question: And the growth (EKVX NSCLC)?
Answer: 89.5%

Question: What about the growth (SN12C renal) of the same compound?
Answer: 64.4%

Question: What about the growth (UO-31 renal) of the same compound?
Answer: 58.5%

Question: What about the growth (TK-10 renal) of the same compound?
Answer: 103%

Question: What about the growth (CAKI-1 renal) of the same compound?
Answer: 76.5%

Question: What about the growth (A498 renal) of the same compound?
Answer: 72%

Question: What about the growth (CCRF-CEM leukemia) of the same compound?
Answer: 53.9%

Question: And the growth (MOLT-4 leukemia)?
Answer: 58.5%

Question: Which growth (HCT-15 colon) does the source give for `C=C(C)[C@@H]1CC[C@]2(C(=O)N3CCNCC3)CC[C@]3(C)[C@H](CC[C@@H]4[C@@](C)(CCC(=O)N5CCNCC5)[C@H](C(=C)C)CC[C@]43C)[C@@H]12` here?
Answer: 30.8%

Question: What about the growth (HT29 colon) of the same compound?
Answer: 26.1%

Question: And the growth (SNB-75 CNS)?
Answer: 86.3%

Question: What about the growth (SNB-19 CNS) of the same compound?
Answer: 99%

Question: What about the growth (U251 CNS) of the same compound?
Answer: 7.62% (active)

Question: What about the growth (SK-MEL-5 melanoma) of the same compound?
Answer: 89.7%

Question: And the growth (UACC-62 melanoma)?
Answer: 104%

Question: And the growth (LOX IMVI melanoma)?
Answer: 44.4%

Question: What about the growth (SK-MEL-28 melanoma) of the same compound?
Answer: 96.7%

Question: And the growth (SK-MEL-2 melanoma)?
Answer: 102%

Question: And the growth (EKVX NSCLC)?
Answer: 102%

Question: And the growth (SN12C renal)?
Answer: 91.4%

Question: What about the growth (UO-31 renal) of the same compound?
Answer: 64.3%

Question: And the growth (TK-10 renal)?
Answer: 93.6%

Question: And the growth (ACHN renal)?
Answer: 93.9%

Question: What about the growth (CAKI-1 renal) of the same compound?
Answer: 92.7%

Question: What about the growth (A498 renal) of the same compound?
Answer: 76.2%

Question: And the growth (CCRF-CEM leukemia)?
Answer: 3.76% (active)

Question: What about the growth (MOLT-4 leukemia) of the same compound?
Answer: 24.7%

Question: Which results are given for `N[C@@H]1CCC[C@H]1NCCCCN1C(=O)c2cccc3cc([N+](=O)[O-])cc(c23)C1=O`?
Answer: growth (HCT-15 colon): 59.9%; growth (HT29 colon): 14.3%; growth (SNB-75 CNS): 38.1%; growth (SNB-19 CNS): 39.1%; growth (U251 CNS): 33.7%; growth (SK-MEL-5 melanoma): 62.4%; growth (UACC-62 melanoma): 66.3%; growth (LOX IMVI melanoma): 14.9%; growth (SK-MEL-28 melanoma): 85.7%; growth (SK-MEL-2 melanoma): 78.2%; growth (EKVX NSCLC): 61.5%; growth (SN12C renal): 27.4%; growth (UO-31 renal): 61.9%; growth (TK-10 renal): 44.1%; growth (ACHN renal): 13.3%; growth (CAKI-1 renal): 97.7%; growth (A498 renal): 52.8%; growth (CCRF-CEM leukemia): 1.99% (active); growth (MOLT-4 leukemia): -3.36% (active)

Question: Which growth (HCT-15 colon) does the source give for `C[N+]1=C(/C=C/c2ccccc2Cl)C(C)(C)c2ccccc21` here?
Answer: 101%

Question: And the growth (HT29 colon)?
Answer: 91.4%

Question: And the growth (SNB-75 CNS)?
Answer: 95.5%

Question: And the growth (SNB-19 CNS)?
Answer: 107%

Question: And the growth (U251 CNS)?
Answer: 84.2%

Question: What about the growth (SK-MEL-5 melanoma) of the same compound?
Answer: 92.2%

Question: What about the growth (UACC-62 melanoma) of the same compound?
Answer: 91.9%

Question: And the growth (LOX IMVI melanoma)?
Answer: 85.5%

Question: And the growth (SK-MEL-28 melanoma)?
Answer: 103%

Question: And the growth (SK-MEL-2 melanoma)?
Answer: 109%

Question: What about the growth (EKVX NSCLC) of the same compound?
Answer: 96.9%

Question: What about the growth (SN12C renal) of the same compound?
Answer: 103%

Question: And the growth (UO-31 renal)?
Answer: 71.5%

Question: What about the growth (TK-10 renal) of the same compound?
Answer: 114%

Question: And the growth (ACHN renal)?
Answer: 110%

Question: What about the growth (CAKI-1 renal) of the same compound?
Answer: 89%

Question: What about the growth (A498 renal) of the same compound?
Answer: 87.1%

Question: What about the growth (CCRF-CEM leukemia) of the same compound?
Answer: 47.1%

Question: What about the growth (MOLT-4 leukemia) of the same compound?
Answer: 70.3%

Question: For `CC(C)=CC(=O)N[C@H]1CC[C@]2(C)C3CC[C@]4(C)C(C(C)N(C)C)=CCC4C3CCC2[C@H]1O` (stereo not given in full), which growth (HCT-15 colon) is on record?
Answer: -36.5% (active)

Question: And the growth (HT29 colon)?
Answer: 2.01% (active)

Question: And the growth (SNB-75 CNS)?
Answer: 65%

Question: What about the growth (SNB-19 CNS) of the same compound?
Answer: 100%

Question: And the growth (U251 CNS)?
Answer: 51.5%

Question: And the growth (SK-MEL-5 melanoma)?
Answer: -76.1% (active)

Question: What about the growth (UACC-62 melanoma) of the same compound?
Answer: -25.1% (active)

Question: What about the growth (LOX IMVI melanoma) of the same compound?
Answer: -59.1% (active)

Question: What about the growth (SK-MEL-28 melanoma) of the same compound?
Answer: -72.5% (active)

Question: What about the growth (SK-MEL-2 melanoma) of the same compound?
Answer: 106%

Question: And the growth (EKVX NSCLC)?
Answer: 57.7%

Question: What about the growth (SN12C renal) of the same compound?
Answer: 70.1%

Question: What about the growth (UO-31 renal) of the same compound?
Answer: -48% (active)

Question: What about the growth (TK-10 renal) of the same compound?
Answer: 85.7%

Question: And the growth (ACHN renal)?
Answer: 58.6%

Question: What about the growth (CAKI-1 renal) of the same compound?
Answer: 79.4%

Question: What about the growth (A498 renal) of the same compound?
Answer: 66.1%

Question: And the growth (CCRF-CEM leukemia)?
Answer: 13.4%

Question: What about the growth (MOLT-4 leukemia) of the same compound?
Answer: 48.1%

— PubChem BioAssay (NCI)
